NIH3T3 tox – Cytotoxic Profiling in NIH 3T3 Cell Line of Diverse Libraries Using Quantitative High-Throughput Screening; NIH 3T3 viability, CellTiter-Glo ATP luminescence, 48-72 h; Potency, µM (highest dose often 96.7 µM), for inactives: at the top dose activity change, negative = cytotoxicity, usual class: inhibitors; 4.3% of 94,000 active; AID 1345082, 2018; further: nearly all actives have a fitted effect of over 55% in size
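Viability of NIH 3T3 cells after 48 or 72 hr compound treatment at 37 °C was assessed by CellTiter-Glo, with luminescence imaged following a 10 min room-temperature step.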
hNpr1 antagonist – Natriuretic polypeptide receptor (hNpr1) antagonism - Primary qHTS; Potency, µM (doses to about 46.3 µM), for inactives: top-dose activity change, negative = inhibition, most hits filed as inhibitors; HEK293 hNpr1 GloSensor cGMP, ANP-stimulated luminescence; AID 1347048, 2019; 1.6% of 76,000 active; calls by dose curve; further: nearly all actives have a fitted effect of over 60% in size
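HEK293 cells stably expressing human Npr1 and cGMP GloSensor pGS-40F, loaded 2 h with 2% GloSensor reagent, given compound 30 min at room temperature. Luminescence read before and 20 min after 0.1 nM hNppA.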
Luciferase inh – Firefly luciferase inhibition profiling of diverse chemical library using quantitative high-throughput screening; 2.5% of 76,000 active; Potency, µM (highest dose often 115 µM), usual class: inhibitors; purified P. pyralis luciferase, luminescence, biochemical; Luciferin 4-monooxygenase (Photinus pyralis), P08659; further: nearly all actives have a fitted effect of over 65% in size
Target sequence (P08659 whole entry, looked up): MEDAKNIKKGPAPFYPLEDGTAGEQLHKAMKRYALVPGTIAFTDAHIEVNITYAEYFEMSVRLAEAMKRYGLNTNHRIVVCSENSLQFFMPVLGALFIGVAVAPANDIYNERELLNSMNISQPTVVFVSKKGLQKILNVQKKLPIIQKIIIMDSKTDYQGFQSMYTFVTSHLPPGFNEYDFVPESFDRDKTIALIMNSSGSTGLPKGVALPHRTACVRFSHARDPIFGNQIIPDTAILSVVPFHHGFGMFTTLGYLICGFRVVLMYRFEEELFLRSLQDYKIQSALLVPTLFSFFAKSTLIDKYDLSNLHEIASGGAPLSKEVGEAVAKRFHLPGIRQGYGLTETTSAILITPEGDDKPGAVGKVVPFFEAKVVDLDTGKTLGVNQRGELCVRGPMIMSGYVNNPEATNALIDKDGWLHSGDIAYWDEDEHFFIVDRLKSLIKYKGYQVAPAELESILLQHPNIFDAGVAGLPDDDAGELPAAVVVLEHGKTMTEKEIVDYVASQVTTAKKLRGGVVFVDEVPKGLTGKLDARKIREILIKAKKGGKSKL
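Purified P. pyralis luciferase (10nM final) in 50mM Tris acetate pH 7.5, 10mM Mg acetate, 0.01% Tween-20, 0.05% BSA with 10uM D-luciferin and 10uM ATP. Compounds titrated qHTS. Luminescence imaged on CCD.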
HEK293 viab – GF-AFC viability counterscreen for inhibitors of alpha-synuclein gene (SNCA) expression; Potency, µM (titrated, usually from 57.1 µM), for inactives: at the highest dose activity change, negative = cytotoxicity, actives largely listed as cytotoxic; AID 1671193, 2021; HEK-293-SNCA-luc viability, GF-AFC fluorescence, 24 h; 0.12% of 150,000 active;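 further: 0% = DMSO-treated cells and -100% = medium-only wells without cells; nearly all actives have a fitted effect of over 30% in size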
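HEK-293-SNCA-luc cells (1500/well) plated 24 h, then exposed 24 h to a dilution series; GF-AFC added 30 min at 37C, fluorescence 405/540 nm; normalised to medium-only and DMSO wells, Hill fit.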
SNCA expr inhib – Primary qHTS assay for inhibitors of alpha-synuclein gene (SNCA) expression; Potency, µM (series often up to 57.2 µM), for inactives: top-dose activity change, negative = inhibition, actives largely listed as inhibitors; AID 1671194, 2021; HEK-293 SNCA-luciferase knock-in, luminescence, 24 h; 0.17% of 140,000 active;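 further: plate controls were DMSO cells for no effect and cell-free wells for full effect; nearly all actives have a fitted effect of over 45% in size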
HEK293 tox – Cytotoxic Profiling in HEK 293 Cell Line of Diverse Libraries Using Quantitative High-Throughput Screening; HEK 293 viability, ATP luminescence (CellTiter-Glo), 48-72 h; Potency, µM (titrated, usually from 115 µM), inactives show at the highest dose activity change, negative = cytotoxicity, actives largely listed as inhibitors; 6.6% of 94,000 active; AID 1345083, 2018; further: nearly all actives have a fitted effect of over 60% in size
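ATP-coupled CellTiter-Glo luminescence served as viability read-out, recorded 10 min after reagent addition at room temperature. HEK 293 cells, 250 cells/well, had been incubated with pintool-transferred compound for 48 or 72 hr at 37 degree Celsius.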
* = called active by the depositor; i = inactive; u = inconclusive; x = no result shown; ! = a repeat was not active; [ ] = another dose, or the depositor's remark. Sampled rows, rich in hits. Any-hit rate of the full collection: about 7.4%. Unless noted, the call rests on the fitted dose curve; in most records, active means well fitted curve in the direction sought with a large enough effect; inconclusive means small, poorly fitted or top-dose-only effect, or another doubt; inactive means no such curve, though single readings can be large; an effect the other way counts as inactive or inconclusive. Unless noted, on the % scale 0 is the no-effect control and ±100 the full control effect; potency means the concentration at half of the fitted maximal effect.

SMILES	NIH3T3 tox	hNpr1 antagonist	Luciferase inh	HEK293 viab	SNCA expr inhib	HEK293 tox
Cc1ccc(-c2cc(N3CCC(CNC(=O)c4cccc(N(C)C)c4)CC3)n[nH]2)cc1	u	-20%	u	-2%	35%	u
O=C(NCc1nnc2ccc(-c3ccccc3)nn12)c1cc(F)ccc1Cl	u	2%	i	-25%	0%	40µM*
O=C(C1CCCC1)N1CCC2(C1)C(=O)N(CCc1ccccc1)c1ccccc12 (stereo not given)	u	-3%	i	8%	15%	40µM*!
COc1ccc(C(=O)N[C@@H]2CN(Cc3ccccc3)C[C@H]2CN(C)C)cc1	u	x	x	-8%	u	5.6µM*
O=C(NC1CCCCCC1)c1nc2sccn2c1-c1ccncc1	u	x	x	-24%[87.6 µM]	26%[87.6 µM]	u
CSc1cccc(NC(=O)Cn2c(-c3ccc(Cl)cc3)nc(C)c(CCO)c2=O)c1	-13%	-7%	i	1%	5%	32µM*
COc1ccc(Nc2ncc(-c3ccccc3OC)c3c2OCC3)cc1	u	-27%[70.6 µM]	u	u	38%[87.6 µM]	u
COC(=O)c1ccc2nc(C[C@@H]3C[C@@H](C(C)C)[C@H](CNC4CCCCC4)C=C3C)[nH]c2c1	18µM*	-9%	i	-29%	1%	u
COCCN1Cc2nc(Nc3ccc(C(F)(F)F)cc3)ccc2OCC1=O	u	-23%[70.6 µM]	i	-13%[87.6 µM]	6%[87.6 µM]	u
O=C(CC1CCCCN(Cc2ccccc2)C1=O)Nc1ccc(F)cc1F (stereo not given)	-27%	0%	i	14%	3%	u
CN1CCN(c2cc(=O)c3ccnc(N4CCN(c5ccccn5)CC4)c3o2)CC1	u	3%[70.6 µM]	i	-2%[87.6 µM]	-12%[87.6 µM]	i
CC1(c2ccccc2)N(Cc2ccccc2C#N)C(=O)OC12CCN(C(=O)Cc1ccccn1)CC2 (stereo not given)	28µM*	-4%	i	4%	8%	2%
CCNc1nc(NCc2ccc(F)cc2)c2cnn(C)c2n1	x	x	x	-9%	5%	x
COc1ccc(C(=O)N2CCCC(C(=O)N3CCC4(CC3)CC(=O)Nc3ccccc3O4)C2)cc1 (stereo not given)	-31%	x	x	10%	1%	u
Cc1nn(CCC#N)c(C)c1[C@@H]1C=C[C@@H](NCc2ccc(C(C)C)cc2)C1	u	-26%[70.6 µM]	i	-13%[87.6 µM]	-21%[87.6 µM]	71µM*
COCC(=O)N1CCC(C(=O)N2CCC(c3ccccc3)CC2)CC1	-30%[138 µM]	x	x	5%[87.6 µM]	47%[87.6 µM]	-3%[172 µM]
O=C(O)CCn1ncc2cc(OCC3CCN(C(=O)COc4ccccc4)CC3)ccc21	28µM*	1%[70.6 µM]	i	-1%[87.6 µM]	11%[87.6 µM]	4%[172 µM]
COC(=O)[C@@H]1Cc2c([nH]c3ccccc23)[C@H]2C[C@@H](NCCCn3ccnc3)C[C@@H](c3ccc(F)cc3)N21	25µM*	-2%	i	-25%	-2%	25µM*
COc1ccc(OC)c(NC(=O)Nc2cccc(-c3ccc(N4CCCCC4)nn3)c2)c1	-22%	13µM*	0.25µM*	-8%	u	u
COCCNC(=O)c1nc2cccnc2n(Cc2ccccc2)c1=O	-16%	x	x	1%	-8%	1%
O=C(NC1CCCN(c2ccnc3ccnn23)C1)c1ccc(Cl)cc1 (stereo not given)	u	x	x	-28%	-18%	40µM*
O=c1cc(-c2cccnc2)oc2c(-c3cn[nH]c3)nccc12	8.9µM*	1%[70.6 µM]	i	6%[87.6 µM]	-14%[87.6 µM]	-23%[230 µM]

Source: PubChem (National Center for Advancing Translational Sciences (NCATS))
